Data as given in PubChem BioAssay (Tox21).
Results filed as inconclusive are left out. Active and inactive are the calls of the source. Unless noted, calls follow the shape of the dose curve; as a rule, active = well fitted curve in the direction sought with a large enough effect in the repeat runs; inconclusive = weak or mixed curves; inactive = no such curve, though single readings can be large; an effect the other way counts as inactive or inconclusive.

Legend:
[1] = qHTS assay to identify small molecule agonists of the hypoxia (HIF-1) signaling pathway - cell viability counter screen (AID 1224844; calls by dose curve; also: nearly all actives have a fitted effect of over 50% in size)
Outline: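 Cytotoxicity was measured in parallel with the HRE-driven beta-lactamase readout: after 17 hrs of compound exposure at 37C, HRE-bla ME-180 cells received CellTiter-Glo and luminescence was recorded 30 min later.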

[2] = qHTS assay to identify small molecule agonists of H2AX (AID 1224845; active = well fitted activation curve with a large enough effect in the signal ratio in the repeat runs, not every such curve was filed as active; the % refers to the signal ratio)
Outline: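 Phospho-H2AX Ser139 measured by HTRF (ex 320 nm; em 665 and 620 nm) after 24 hr antibody incubation. Compounds, 15 concentrations, 0.76% DMSO, were applied to CHO-K1 cells for 3hr at 37C before lysis.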

[3] = qHTS assay to identify small molecule agonists of H2AX - cell viability counter screen (AID 1224847; calls by dose curve; also: top concentration of the series differs between compounds; nearly all actives have a fitted effect of over 30% in size)
Outline: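 Compounds tested at 15 concentrations were incubated 3 hr at 37C with wild-type CHO-K1 cells; cellular ATP-based luminescence (CellTiter-Glo) indicated viability.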

[4] = qHTS assay to identify small molecule antagonists of the estrogen related receptor (ERR) signaling pathway from Tox21 library (AID 1224848); also: nearly all actives have a fitted effect of over 50% in size
Outline: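 ERR cell line, 2,000 cells/well. 6 h settle, then compound (DMSO) added; 18 h at 37 C; ONE-Glo luminescence after 30 min RT.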

[5] = qHTS assay to identify small molecule agonists of the estrogen related receptor (ERR) signaling pathway from Tox21 library (AID 1224849; calls by dose curve; also: nearly all actives have a fitted effect of over 15% in size); conditions: ERR reporter cell line, ONE-Glo luciferase, 18 h; at 92.4 µM (top of the series) unless noted
Outline: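 Cells carrying the ERR reporter were plated and allowed to settle for 6 h, exposed to library compounds for 18 h at 37 C, then lysed with ONE-Glo and luminescence measured.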

[6] = qHTS RealTime-Glo MT Cell Viability Assay in HepG2 cells - 24 hour (AID 1224867); also: nearly all actives have a fitted effect of over 50% in size
Outline: (§1)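 Real-time, nonlytic viability: 600 HepG2 cells/well mixed with NanoLuc enzyme plus prosubstrate; 5 h settle, compound (DMSO) added by pintool; luminescence monitored over 40 h at 37 C.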

[7] = qHTS RealTime-Glo MT Cell Viability Assay in HEK293 cells - 32 hour (AID 1224868); also: top concentration of the series differs between compounds; nearly all actives have a fitted effect of over 50% in size
Outline: (§2)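 Cells + reagent dispensed (600 cells/well, HEK293) → 5 h at 37 C/5% CO2 → 23 nL compound in DMSO pinned → 40 h at 37 C → luminescence read at 0, 8, 16, 24, 32, 40 h.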

[8] = A CellTox Green Cytotoxicity Assay to monitor cytotoxicity in HEK293 cells - 0 hour (AID 1224869); also: nearly all actives have a fitted effect of over 50% in size
Outline: (§3)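 Cells (HEK293, 600/well) and dye reagent are dispensed together. After 5 h at 37 C, 23 nL compound is pinned in. Plates stay at 37 C for 40 h with fluorescence read at 0h, 8h, 16h, 24h, 32h and 40h.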

[9] = qHTS RealTime-Glo MT Cell Viability Assay in HepG2 cells - 40 hour (AID 1224870); also: nearly all actives have a fitted effect of over 50% in size
Outline: (§4)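 Real-time viability: cells seeded at 600 per well together with NanoLuc and cell-permeant prosubstrate, compounds added after 5 h incubation. Luminescence tracked at 0, 8, 16, 24, 32 and 40 h of exposure.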

[10] = A CellTox Green Cytotoxicity Assay to monitor cytotoxicity in HEK293 cells - 40 hour (AID 1224871); also: nearly all actives have a fitted effect of over 45% in size
Outline: as §3

[11] = qHTS RealTime-Glo MT Cell Viability Assay in HEK293 cells - 16 hour (AID 1224872)
Outline: as §2

[12] = qHTS RealTime-Glo MT Cell Viability Assay in HepG2 cells - 8 hour (AID 1224873); also: nearly all actives have a fitted effect of over 55% in size
Outline: as §4

[13] = qHTS RealTime-Glo MT Cell Viability Assay in HEK293 cells - 40 hour (AID 1224874); conditions: RealTime-Glo luminescence; max response: stronger effect = lower value; also: nearly all actives have a fitted effect of over 50% in size
Outline: (§5)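 Real-time viability in HEK293: signal arises when living cells convert a prosubstrate for NanoLuc in the medium, so luminescence tracks viable cell number. Compound (23 nL, DMSO) added 5 h post-seeding; kinetic reads at 0–40 h, 37 C.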

[14] = A CellTox Green Cytotoxicity Assay to monitor cytotoxicity in HepG2 cells - 16 hour (AID 1224876); also: nearly all actives have a fitted effect of over 45% in size
Outline: (§6)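 Cells and non-lytic dye reagent are dispensed together (600 HepG2 cells/well) and incubated 5 h before DMSO compound transfer. Kinetic fluorescence is then recorded in the same wells during 40 h at 37 C.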

[15] = qHTS RealTime-Glo MT Cell Viability Assay in HepG2 cells - 32 hour (AID 1224877); also: nearly all actives have a fitted effect of over 55% in size
Outline: as §1

[16] = A CellTox Green Cytotoxicity Assay to monitor cytotoxicity in HepG2 cells - 24 hour (AID 1224878); also: nearly all actives have a fitted effect of over 45% in size
Outline: as §6

[17] = A CellTox Green Cytotoxicity Assay to monitor cytotoxicity in HepG2 cells - 40 hour (AID 1224879); also: nearly all actives have a fitted effect of over 40% in size
Outline: as §6

[18] = qHTS RealTime-Glo MT Cell Viability Assay in HEK293 cells - 0 hour (AID 1224880); also: top concentration of the series differs between compounds; nearly all actives have a fitted effect of over 45% in size
Outline: as §5

[19] = A CellTox Green Cytotoxicity Assay to monitor cytotoxicity in HEK293 cells - 24 hour (AID 1224875); also: nearly all actives have a fitted effect of over 45% in size
Outline: as §3

[20] = qHTS assay to identify small molecule agonists of the hypoxia (HIF-1) signaling pathway (AID 1224846; active = well fitted activation curve with a large enough effect in the signal ratio in the repeat runs, not every such curve was filed as active; the % refers to the signal ratio)
Outline: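 Compounds from the Tox21 10K library, dissolved in DMSO, are tested for induction of a hypoxia response element–controlled beta-lactamase reporter in ME-180 cells. Exposure lasts 17 hrs at 37C after a 5 hr settling period, followed by CCF4-AM FRET substrate.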
% is scaled to controls: 0 for no effect and ±100 for the full control effect.

Nc1ccc([N+](=O)[O-])c(N)c1
inactive: outcome [1] | outcome [2] | Potency [3] | Potency [4] | activity change, positive = activation [5] 5.15% | outcome [6] | Potency [7] | outcome [8] | outcome [9] | Potency [10] | Potency [11] | outcome [12] | max response [13] -10.3% | outcome [14] | outcome [15] | outcome [16] | Potency [17] | Potency [18]

COc1ccc(C2CNC(=O)C2)cc1OC1CCCC1 (centres undefined)
inactive: outcome [1] | outcome [2] | Potency [3] | Potency [4] | activity change, positive = activation [5] -4.57% [at 42.5 µM] | outcome [6] | Potency [7] | outcome [8] | outcome [9] | Potency [10] | Potency [11] | outcome [12] | max response [13] -17.5% | outcome [19] | outcome [14] | outcome [15] | outcome [16] | Potency [17]

N[C@@H](CCC(=O)Nc1ccc([N+](=O)[O-])cc1)C(=O)O
inactive: outcome [1] | outcome [2] | Potency [3] | Potency [4] | activity change, positive = activation [5] -15.8% | outcome [6] | Potency [7] | outcome [8] | outcome [9] | Potency [10] | Potency [11] | outcome [12] | max response [13] -16.1% | outcome [14] | outcome [15] | outcome [16] | Potency [17] | Potency [18]

Cc1ccsc1/C=C/C1=NCCCN1C
inactive: outcome [1] | outcome [2] | Potency [3] | Potency [4] | activity change, positive = activation [5] -1.39% [at 42.5 µM] | outcome [6] | Potency [7] | outcome [8] | outcome [9] | Potency [10] | Potency [11] | outcome [12] | max response [13] 2.37% | outcome [14] | outcome [15] | outcome [16] | Potency [17]

COC(=O)CCCCCCCC(=O)OC
inactive: outcome [1] | outcome [2] | outcome [20] | Potency [4] | activity change, positive = activation [5] 1.98% | outcome [6] | Potency [7] | outcome [8] | outcome [9] | Potency [10] | Potency [11] | outcome [12] | max response [13] 11.9% | outcome [19] | outcome [14] | outcome [15] | outcome [16] | Potency [17] | Potency [18]

CCOC(=O)/C=C/c1ccccc1
inactive: outcome [1] | outcome [2] | outcome [20] | outcome [6] | Potency [7] | outcome [8] | outcome [9] | Potency [10] | outcome [12] | max response [13] -4.48% | outcome [19] | outcome [14] | outcome [15] | outcome [16] | Potency [17] | Potency [18]

COC(=O)c1ccccc1C(=O)c1ccc(OCCN2CCCCC2)cc1
inactive: outcome [1] | outcome [2] | outcome [20] | Potency [4] | activity change, positive = activation [5] 1.12% [at 42.5 µM] | outcome [6] | Potency [7] | outcome [8] | outcome [9] | Potency [10] | Potency [11] | max response [13] -12% | outcome [19] | outcome [14] | outcome [15] | outcome [16] | Potency [17]

COc1ccc(S(=O)(=O)N2c3ccc(Cl)cc3[C@@](O)(c3ccccc3Cl)[C@H]2C(=O)N2CCC[C@@H]2C(N)=O)cc1OC
inactive: outcome [1] | outcome [2] | outcome [20] | Potency [3] | outcome [6] | outcome [8] | outcome [9] | Potency [10] | outcome [12] | outcome [19] | outcome [14] | outcome [15] | outcome [16] | Potency [17] | Potency [18]

O=S(=O)(O)CCN1CCN(CCO)CC1
inactive: outcome [1] | outcome [2] | Potency [3] | Potency [4] | activity change, positive = activation [5] 9.7% | outcome [6] | Potency [7] | outcome [8] | outcome [9] | Potency [10] | Potency [11] | outcome [12] | max response [13] -3.48% | outcome [19] | outcome [14] | outcome [15] | outcome [16] | Potency [17] | Potency [18]

CC(C)N(c1ccccc1)C(C)C
inactive: outcome [1] | outcome [2] | outcome [20] | outcome [6] | Potency [7] | outcome [8] | outcome [9] | Potency [10] | Potency [11] | outcome [12] | max response [13] 4.56% | outcome [19] | outcome [14] | outcome [15] | outcome [16] | Potency [17] | Potency [18]
